Hit rate of the full screen: of about 16,000 compounds, about 5,100 (32%) were called active. Not shown: some 25% with an inconclusive outcome. Some of the results follow. Values without a mark were called inactive. The call rests on the fitted dose curve; in most records, active means well fitted curve in the direction sought with a large enough effect; inconclusive means small, poorly fitted or top-dose-only effect, or effect the other way; inactive means no such curve, though single readings can be large or run the other way.
biological target: Cytochrome P450 3A4 (Homo sapiens) (UniProt P08684); experiment: Cytochrome panel assay with activity outcomes; details: recombinant CYP, pro-luciferin dealkylation, luminescence, p450-cyp3a4; series mostly up to 57.1 µM; activity, negative = inhibition: at the top concentration
On the % scale 0 is the no-effect control and ±100 the full control effect.

Cytochrome P450 3A4 (Homo sapiens), sequence (P08684 whole entry, looked up): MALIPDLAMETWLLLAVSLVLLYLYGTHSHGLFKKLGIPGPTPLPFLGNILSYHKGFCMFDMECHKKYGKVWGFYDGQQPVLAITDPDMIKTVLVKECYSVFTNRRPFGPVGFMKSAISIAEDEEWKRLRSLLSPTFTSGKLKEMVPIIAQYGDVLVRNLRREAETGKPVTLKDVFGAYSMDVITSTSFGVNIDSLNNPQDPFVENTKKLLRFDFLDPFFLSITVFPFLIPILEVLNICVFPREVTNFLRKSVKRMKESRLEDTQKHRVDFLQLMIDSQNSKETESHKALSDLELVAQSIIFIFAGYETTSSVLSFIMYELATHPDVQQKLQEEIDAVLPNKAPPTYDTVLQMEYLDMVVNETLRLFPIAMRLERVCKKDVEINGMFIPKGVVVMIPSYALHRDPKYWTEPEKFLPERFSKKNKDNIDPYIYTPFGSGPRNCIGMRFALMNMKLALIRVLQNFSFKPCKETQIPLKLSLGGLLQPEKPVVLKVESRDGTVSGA

SMILES	AC50	activity, negative = inhibition
COc1ccccc1CCn1c(=O)c(-c2ccc(F)c(F)c2)nc2cncnc21	3.16 µM (active)	
COc1ccc2cc3cc(C(=O)NCCN4CCN(c5ccccc5F)CC4)oc3nc2c1	14.1 µM (active)	
C/C(CCN1CCCCc2nc(C)c(C)cc21)=N\O[C@@H](C)CN1CCCc2nc(C)c(C)cc21	3.16 µM (active)	
CC1(C)Cc2ccccc2C(NNC(=O)c2ccncc2)=N1	8.91 µM (active)	
O=[N+]([O-])c1ccc2c(c1)Cc1cc(N=Cc3ccc4c(c3)OCO4)ccc1-2		-16.1% [at 11.4 µM]
CCN1CCN(CCCNC(=O)c2cc3cc4ccc(OC)cc4nc3o2)CC1		-17.8%
N#CCCn1c(=O)c(-c2cccc(C#N)c2)nc2cnc(Oc3ccccc3)nc21		-12.2%
O=C(O)c1ccc(NCc2nc3cc4ccccc4cc3[nH]2)cc1		-11.9% [at 11.4 µM]
Nc1nc2c(c(=O)[nH]1)N(C=O)[C@H](CNc1ccc(C(=O)N[C@@H](CCC(=O)O)C(=O)O)cc1)CN2		-2.19% [at 25.6 µM]
Cc1ccc2nc(SCC(=O)NCc3cccs3)c(C#N)cc2c1		-9.74% [at 2.29 µM]
Cc1ccc(C)c(S(=O)(=O)NC(C)C(=O)Nc2ccc(-c3nc4ccccc4s3)cc2)c1 (stereo not drawn)	3.55 µM (active)	
CCOC(OCC)P(=O)(O)CCCNCc1ccc(Cl)c(Cl)c1		10.5%
Nc1ccc(N=Nc2ccc(-c3ccc(O)cc3)cc2)c2ccc(S(=O)(=O)O)cc12		-11.1% [at 11.4 µM]
CCSc1nc2nc(C)cc(C)n2n1		-7.32%
CC1(C)S[C@@H]2[C@H](NC(=O)[C@@H](NC(=O)N3CCNC3=O)c3ccccc3)C(=O)N2[C@H]1C(=O)O		0.608% [at 25.6 µM]
N[C@@H](C(=O)O)c1ccc(O)c(C(=O)O)c1		-20.5%
O=C(O)c1ccccc1C(=O)Nc1nccs1		-3.78%
O=S(Cc1ccc(Br)cc1)Cc1nnc(SCc2ccc(Cl)cc2)n1-c1ccccc1 (stereo not drawn)	7.08 µM (active)	
Fc1ccc(SCCc2ccncc2)cc1	3.55 µM (active)	
C/C(CCN1CCCc2nc(C)c(C)cc21)=N\O[C@@H](C)c1cn([C@H](CO)Cc2ccccc2)nn1	2 µM (active)	
CC(C)n1nnnc1-c1cc(Cl)cc(Cl)c1		11.3% [at 2.29 µM]

SMILES	AC50	activity, negative = inhibition
COC(=O)[C@@]1(Cc2ccccc2)[C@H]2c3cc(C(=O)N4CCCC4)n(CCc4ccccn4)c3C[C@H]2CN1C(=O)c1ccccc1	2 µM (active)	
COc1ccccc1CNc1ncncc1-c1ccc(C(=O)N(C)C)cc1	2.51 µM (active)	
Cc1n[nH]c(=O)n1-c1cccc(C(F)(F)F)c1		5.28%
CC(=O)N1CCC2(CC1)CN(C(=O)Nc1cccc(C#N)c1)C2		-13.8%
COc1ccc(C(C(=O)NC2CCCC2)N(C(=O)c2snc(-c3ccc(F)cc3)c2N)c2ccccc2)cc1 (stereo not drawn)		-12% [at 2.29 µM]
CC(=O)c1cc2c(cc1NC(=O)CCCC(=O)O)OCO2		-24.3%
Cc1cc2c(c(=O)o1)[C@H](O)[C@H]1O[C@@H]1C2=O		-24.9% [at 11.4 µM]
COc1ccc(-c2nc3cnc(N4CCN(C)CC4)nc3n(C3CC3)c2=O)cc1		4.85%
Cc1cc(NC(=O)CCN2C(=O)C3C4CCC(C4)C3C2=O)c(C)cc1Br (stereo not drawn)	7.94 µM (active)	
CC(C)(Oc1ccc(CCNC(=O)c2ccc(Cl)cc2)cc1)C(=O)O		-9.06% [at 25.6 µM]
C#CCn1c(S(=O)(=O)Cc2ccc(OC)cc2)nc(-c2ccccc2)c1-c1ccccc1	6.31 µM (active)	
COc1ccc(C(=O)c2cnc3ccccc3c2-c2ccccc2)cc1	12.6 µM (active)	
FC(F)(F)c1nc(N2CCCC2)ncc1-c1nnnn1-c1ccccc1		21% [at 2.29 µM]
O=C(Oc1ccccc1)N1CCC[C@@]2(CCN(c3ccccn3)C2)C1	10 µM (active)	
COc1ccc(N2CCN(S(=O)(=O)c3ccc4c(c3)CCCC4)CC2)c([N+](=O)[O-])c1	4.47 µM (active)	
CCC(C)(C)n1nnnc1C(C(C)C)N(CCCO)Cc1cc2cc(C)ccc2[nH]c1=O (stereo not drawn)	2 µM (active)	
COc1ccc(CNc2ncnc3ccc(-c4c(C)noc4C)cc23)c(OC)c1	3.16 µM (active)	
CC1CCN(CCc2nc3cc(NC(=O)NC4CCCCC4)ccc3n2C)CC1		-7.07%
NC(N)=N/N=C(\c1ccc(Cl)cc1)C1CC1		-13.1% [at 11.4 µM]
COc1cc(Cl)c(C)cc1NC(=O)CNC(=O)Cn1cnc2ccccc2c1=O		11.4%
COCC(C)NCc1cccc([N+](=O)[O-])c1 (stereo not drawn)		-12%

SMILES	AC50	activity, negative = inhibition
COC(=O)N1CCC[C@@]2(CCN(C(=O)Nc3cccc(C#N)c3)C2)C1		-20.2%
CC(C)N=C(N)/N=C(\N)Nc1ccc(Cl)cc1		4.7% [at 25.6 µM]
COCCCNC(=O)c1c(N)n(/N=C/c2ccccn2)c2nc3ccccc3nc12	4.47 µM (active)	
CC(Cc1ccccc1)C(=O)NCc1ccccn1 (stereo not drawn)		-42.9%
COC(=O)CCC(=O)NNC(=O)c1ccc(Br)cc1		-9.71%
CCOC(=O)c1cc2c(=O)n3ccccc3nc2n(CCCOC)c1=NC(=O)C(C)(C)C	15.8 µM (active)	
CCOC(=O)Cn1c(=O)oc2cc(S(=O)(=O)NCCc3ccc(OCC)c(OCC)c3)ccc21	12.6 µM (active)	
COc1cnc(-c2ccccn2)nc1Oc1ccc(Cl)c2ccccc12	14.1 µM (active)	
Cc1ccc(-n2c(N)c(C(=O)NCc3ccco3)sc2=S)cc1	25.1 µM (active)	
CCOC(=O)CSCC(NC(=O)OC(C)(C)C)C(=O)OCC (stereo not drawn)		-18.6%
O=Nc1c(O)n(Cc2ccc(Cl)c(Cl)c2)c2ccccc12	14.1 µM (active)	
CCOc1ccccc1Nc1ccc(N)cc1S(=O)(=O)O		-9.59% [at 11.4 µM]
COc1ccc(CN(CCN(C)C)c2ccccn2)cc1		-5.75% [at 25.6 µM]
CCCSc1cc(N2CCCC2)nc(-c2ccccc2)n1		-13.5%
Fc1ccccc1OCCCCSc1ncccn1		15.6%
Nc1nc(Cl)nc2c1ncn2[C@@H]1O[C@@H](COP(=O)(O)OP(=O)(O)OP(=O)(O)O)[C@@H](O)[C@H]1O		5.19%
CC(=O)NCCNc1ncncc1-c1ccc(N(C)C)cc1	2 µM (active)	
O=S(=O)(c1ccccc1)N1CCC2(CC1)CN(Cc1ccccc1)C2		11.6%
CC(C)OC(=O)C(CC(=O)O)N1CCOCC1 (stereo not drawn)		0.0868%
C[n+]1cc(-c2ccccc2)n2c1CCCCC2		1.83%
CN(C)C(=O)c1ccc(-c2nc(NCc3cccs3)c3ccccc3n2)cc1	15.8 µM (active)	
